These results are taken from PubChem BioAssay (Tox21).

Records with an inconclusive call do not appear. Entries that show only a call come without a potency. Unmarked numbers belong to inactive results. The source made the active and inactive calls. Calls come from the whole dose curve; as a rule, active = well fitted curve in the direction sought with a large enough effect in the repeat runs; inconclusive = weak or mixed curves; inactive = no such curve, though single readings can be large; an effect the other way counts as inactive or inconclusive.
Potency is the fitted concentration of half-maximal effect.

For the first assay, the target named is Nuclear receptor subfamily 1 group I member 2 (Homo sapiens) (UniProt O75469). The assay is described as follows: Human pregnane X receptor (PXR) activation by small molecules, qHTS assay (AID 1346985). Note: nearly all actives have a fitted effect of over 40% in size. The following applies: DPX-2 HepG2 CYP3A4-luciferase, 24 h; series mostly up to 38.3 µM. An outline of the steps: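 DPX-2 cells (HepG2 co-transfected with a PXR response element and a CYP3A4-promoter luciferase construct) were seeded at 2,000 per well, rested 5 hr at 37C, then exposed to DMSO-dissolved compounds for 24 hr. Activation was read as luciferase luminescence.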
In the case of `CC(=O)Nc1c(I)cc(I)c(C(=O)O)c1I`, the Potency result is “inactive”.

Consider `COc1cc(C(=O)N2CCCCCCC2)cc(OC)c1OC`, for which the Potency is 15.8 µM (active).

`CCCC(=O)O[C@]1(C(=O)CO)CC[C@H]2[C@@H]3CCC4=CC(=O)CC[C@]4(C)[C@H]3[C@@H](O)C[C@@]21C`: the Potency entry is “inactive”.

Take `NC(=O)c1cn(Cc2c(F)cccc2F)nn1`: the Potency entry was “inactive”.

With `NS(=O)(=O)c1cc(C(=O)O)cc(N2CCCC2)c1Oc1ccccc1`, the Potency result is “inactive”.

For the compound `CN1CC(=O)NC1=N`, the Potency entry is “inactive”.

Turning to `COc1c(N2C[C@@H]3CCCN[C@@H]3C2)c(F)cc2c(=O)c(C(=O)O)cn(C3CC3)c12`, the Potency entry was “inactive”.

As for `CC(=O)OCC(CCn1cnc2cnc(N)nc21)COC(C)=O`, the Potency result is “inactive”.

The target in another assay is Cytochrome P450 2D6 (Homo sapiens) (UniProt P10635). The assay is described as follows: Cytochrome P450 Family 2 Subfamily D Member 6 (CYP2D6) small molecule antagonists: luciferase reporter qHTS assay (AID 1671196). Note: nearly all actives have a fitted effect of over 50% in size. The following applies: P450-Glo CYP2D6 enzyme assay, luciferin luminescence, 1 h; series mostly up to 115 µM. An outline of the steps: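 CYP2D6 activity was followed as luminescence from its luciferin product after a 1 h NADPH-driven reaction at room temperature. Enzyme-substrate mix and compound were pre-incubated for 10 min, and the signal was read 20 min after adding detection reagent.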
Cytochrome P450 2D6 (Homo sapiens), sequence (P10635 whole entry, looked up): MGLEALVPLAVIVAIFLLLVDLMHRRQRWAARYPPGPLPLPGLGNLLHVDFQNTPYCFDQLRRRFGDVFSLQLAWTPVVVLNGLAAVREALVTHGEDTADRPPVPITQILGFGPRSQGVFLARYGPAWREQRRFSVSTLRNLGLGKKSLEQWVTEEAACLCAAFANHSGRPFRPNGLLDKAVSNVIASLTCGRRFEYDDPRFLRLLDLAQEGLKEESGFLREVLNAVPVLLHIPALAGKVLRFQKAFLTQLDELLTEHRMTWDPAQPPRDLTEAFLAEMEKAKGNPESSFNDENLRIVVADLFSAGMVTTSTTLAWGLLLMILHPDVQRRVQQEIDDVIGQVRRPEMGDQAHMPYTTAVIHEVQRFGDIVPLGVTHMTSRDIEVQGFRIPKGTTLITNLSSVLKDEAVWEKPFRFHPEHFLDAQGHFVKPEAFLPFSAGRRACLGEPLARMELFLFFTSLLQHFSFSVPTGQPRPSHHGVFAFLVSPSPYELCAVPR
For orientation: Reporter assays use an easily measured gene product as a stand-in for the process of interest.
In the case of `CC(C)(C)c1ccc(O)c(O)c1`, the Potency was 23.8 µM (active).

As to `CCOC(C)(C)C`, the Potency entry was “inactive”.

For `CC(=O)Nc1c(I)cc(I)c(C(=O)O)c1I`, the Potency is 27.5 µM (active).

With `Cc1cnc(NS(=O)(=O)c2ccc(N)cc2)nc1`, the Potency result is “inactive”.

As for `COc1cc(C(=O)N2CCCCCCC2)cc(OC)c1OC`, the Potency entry is “inactive”.

Consider `NS(=O)(=O)c1ccc(C(=O)O)cc1`, for which the Potency result is “inactive”.

Take `CC(NC(CCc1ccccc1)C(=O)O)C(=O)N1C(=O)N(C)CC1C(=O)O` (stereo not given): the Potency entry is “inactive”.

For `N#Cc1ccc(C2CCCc3cncn32)cc1` (stereo not given), the Potency was 12.7 µM (active).

As to `Cc1ccc(Cl)cc1Cl`, the Potency result was “inactive”.

`CCCC(=O)O[C@]1(C(=O)CO)CC[C@H]2[C@@H]3CCC4=CC(=O)CC[C@]4(C)[C@H]3[C@@H](O)C[C@@]21C`: the Potency entry is “inactive”.

For the compound `CCOC(=O)c1cccc(N)c1`, the Potency entry is “inactive”.

In the case of `CCCN(CCC)CCc1cccc2c1CC(=O)N2`, the Potency is 0.977 µM (active).

As for `NC(=O)c1cn(Cc2c(F)cccc2F)nn1`, the Potency entry is “inactive”.

With `CC(C)CNCC(C)C`, the Potency result is “inactive”.

In the case of `O=c1n(CCO)c(=O)n(CCO)c(=O)n1CCO`, the Potency entry was “inactive”.

Take `NS(=O)(=O)c1cc(C(=O)O)cc(N2CCCC2)c1Oc1ccccc1`: the Potency entry was “inactive”.

`CN1CC(=O)NC1=N`: the Potency result is “inactive”.

Turning to `CCCCCCOC(=O)CCCCC(=O)OCCCCCC`, the Potency result was “inactive”.

Turning to `COc1c(N2C[C@@H]3CCCN[C@@H]3C2)c(F)cc2c(=O)c(C(=O)O)cn(C3CC3)c12`, the Potency entry is “inactive”.

`CO[C@]12C[C@@H](COC(=O)c3cncc(Br)c3)CN(C)[C@@H]1Cc1cn(C)c3cccc2c13`: the Potency was 0.0692 µM (active).

Consider `CC(C)(O)C#CC(C)(C)O`, for which the Potency entry is “inactive”.

Regarding `NC(=O)Nc1ccccc1`, the Potency entry was “inactive”.

In the case of `N=c1nc(N2CCCCC2)cc(N)n1O`, the Potency is 21.9 µM (active).

In the case of `CCC(C)S` (stereo not given), the activity change, negative = inhibition is -10.7% [at 4.07 µM].

As to `O=C(O)CCCc1ccccc1`, the Potency result was “inactive”.

In the case of `Cn1cc(S(C)=O)c(=O)c2ccc(F)cc21` (stereo not given), the Potency result was “inactive”.

In a further assay the target is Cytochrome P450 2C19 (Homo sapiens) (UniProt P33261). The assay is described as follows: Cytochrome P450 Family 2 Subfamily C Member 19 (CYP2C19) small molecule antagonists: luciferase reporter qHTS assay (AID 1671197). Note: nearly all actives have a fitted effect of over 65% in size. To be noted: P450-Glo CYP2C19 enzyme, luciferin luminescence, 1 h; series mostly up to 52.9 µM. In a few lines: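 P450-Glo CYP2C19 system: enzyme-substrate mix with compound 10 min at room temperature, then NADPH regeneration solution, 1 h at 37C. Proluciferin-to-luciferin conversion detected by luminescence after 20 min with detection reagent; ketoconazole as positive control.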
Cytochrome P450 2C19 (Homo sapiens), sequence (P33261 whole entry, looked up): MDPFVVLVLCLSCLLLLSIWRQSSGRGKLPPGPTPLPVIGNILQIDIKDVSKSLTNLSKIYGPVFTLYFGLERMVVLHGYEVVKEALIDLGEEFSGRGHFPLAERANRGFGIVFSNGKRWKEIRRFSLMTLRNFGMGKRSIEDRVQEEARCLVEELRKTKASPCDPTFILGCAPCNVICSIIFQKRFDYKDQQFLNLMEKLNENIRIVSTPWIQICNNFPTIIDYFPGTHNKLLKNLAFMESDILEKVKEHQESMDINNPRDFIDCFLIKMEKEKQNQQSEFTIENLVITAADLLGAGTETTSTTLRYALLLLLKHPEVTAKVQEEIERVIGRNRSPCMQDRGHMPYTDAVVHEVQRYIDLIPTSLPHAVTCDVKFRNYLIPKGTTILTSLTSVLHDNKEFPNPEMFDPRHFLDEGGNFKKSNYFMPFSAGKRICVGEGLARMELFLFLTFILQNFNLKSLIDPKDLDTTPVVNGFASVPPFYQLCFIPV
For `CC(C)(C)c1ccc(O)c(O)c1`, the Potency entry was “inactive”.

Consider `CCOC(C)(C)C`, for which the Potency entry was “inactive”.

For `N=C(N)c1ccccc1`, the Potency result is “inactive”.

Turning to `Cc1cnc(NS(=O)(=O)c2ccc(N)cc2)nc1`, the Potency entry was “inactive”.

Regarding `COc1cc(C(=O)N2CCCCCCC2)cc(OC)c1OC`, the Potency was 21.9 µM (active).

Consider `NS(=O)(=O)c1ccc(C(=O)O)cc1`, for which the Potency result was “inactive”.

With `CC(NC(CCc1ccccc1)C(=O)O)C(=O)N1C(=O)N(C)CC1C(=O)O` (stereo not given), the Potency entry is “inactive”.

Regarding `N#Cc1ccc(C2CCCc3cncn32)cc1` (stereo not given), the Potency is 12.7 µM (active).

With `Cc1ccc(Cl)cc1Cl`, the Potency result is “inactive”.

In the case of `CCCC(=O)O[C@]1(C(=O)CO)CC[C@H]2[C@@H]3CCC4=CC(=O)CC[C@]4(C)[C@H]3[C@@H](O)C[C@@]21C`, the Potency entry was “inactive”.

Consider `CCOC(=O)c1cccc(N)c1`, for which the Potency result was “inactive”.

Take `CCN(CC)CCOCCOC(=O)C1(c2ccccc2)CCCC1`: the Potency entry was “inactive”.

As to `CCCN(CCC)CCc1cccc2c1CC(=O)N2`, the Potency result was “inactive”.

Regarding `NC(=O)c1cn(Cc2c(F)cccc2F)nn1`, the Potency entry was “inactive”.

Regarding `CC(C)CNCC(C)C`, the Potency entry is “inactive”.

As for `O=c1n(CCO)c(=O)n(CCO)c(=O)n1CCO`, the Potency entry was “inactive”.

Turning to `NS(=O)(=O)c1cc(C(=O)O)cc(N2CCCC2)c1Oc1ccccc1`, the Potency entry is “inactive”.

Take `CN1CC(=O)NC1=N`: the Potency entry was “inactive”.

`CCCCCCOC(=O)CCCCC(=O)OCCCCCC`: the Potency entry is “inactive”.

In the case of `COc1c(N2C[C@@H]3CCCN[C@@H]3C2)c(F)cc2c(=O)c(C(=O)O)cn(C3CC3)c12`, the Potency result was “inactive”.

For `CO[C@]12C[C@@H](COC(=O)c3cncc(Br)c3)CN(C)[C@@H]1Cc1cn(C)c3cccc2c13`, the Potency is 2.45 µM (active).

On to `CC(C)(O)C#CC(C)(C)O`, for which the Potency entry is “inactive”.

With `COc1ccc(CCN(C)CCCC(C#N)(c2cc(OC)c(OC)c(OC)c2)C(C)C)cc1OC` (stereo not given), the Potency entry is “inactive”.

In the case of `NC(=O)Nc1ccccc1`, the Potency result is “inactive”.

Turning to `N=c1nc(N2CCCCC2)cc(N)n1O`, the Potency result was “inactive”.

On to `CCC(C)S` (stereo not given), for which the activity change, negative = inhibition is 8.24% [at 4.07 µM].

In the case of `CCN1CCC[C@H]1CNC(=O)c1c(O)c(Cl)cc(Cl)c1OC`, the Potency result was “inactive”.

Take `CCc1cccc2c(CCO)c[nH]c12`: the Potency was 17.4 µM (active).

Consider `O=C(O)CCCc1ccccc1`, for which the Potency entry is “inactive”.

In the case of `Cn1cc(S(C)=O)c(=O)c2ccc(F)cc21` (stereo not given), the Potency result is “inactive”.

Turning to `CC(=O)OCC(CCn1cnc2cnc(N)nc21)COC(C)=O`, the Potency entry was “inactive”.
